RORgamma inh: qHTS for inhibitors of ROR gamma transcriptional activity; Potency, µM (highest dose often 53.6 µM), actives largely listed as inhibitors; hit rate 5.4% among 310,000; Drosophila S2 Gal4-RORgamma UAS-luciferase reporter, 20 h; Nuclear receptor ROR-gamma (Mus musculus), P51450; also: nearly all actives have a fitted effect of over 60% in size
Target sequence (P51450 whole entry, looked up, the tested form may be a part): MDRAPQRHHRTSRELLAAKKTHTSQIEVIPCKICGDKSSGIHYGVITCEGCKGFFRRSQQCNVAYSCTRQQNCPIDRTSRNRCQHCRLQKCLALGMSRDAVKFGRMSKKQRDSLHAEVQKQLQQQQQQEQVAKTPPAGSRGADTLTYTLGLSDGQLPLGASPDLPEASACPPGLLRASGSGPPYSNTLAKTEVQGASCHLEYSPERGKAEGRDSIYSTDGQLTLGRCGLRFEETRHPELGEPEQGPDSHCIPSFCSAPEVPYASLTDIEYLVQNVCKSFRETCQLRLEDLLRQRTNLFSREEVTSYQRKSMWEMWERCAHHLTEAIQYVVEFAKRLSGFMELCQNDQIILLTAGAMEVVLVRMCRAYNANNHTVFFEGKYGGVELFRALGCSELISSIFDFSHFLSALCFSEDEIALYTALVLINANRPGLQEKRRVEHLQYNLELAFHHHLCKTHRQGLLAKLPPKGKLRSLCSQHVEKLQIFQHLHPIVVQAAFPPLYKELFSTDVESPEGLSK
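Drosophila Schneider cells stably carrying a metallothionein-driven Gal4 DBD–ROR gamma fusion and a UAS-Photinus luciferase reporter were exposed to compound for 1 hr, then induced with copper sulfate (700 uM final) for 20 hr at ambient temperature before luminescence reading.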
DT40 TDP1 CPT: qHTS for Inhibitors of human tyrosyl-DNA phosphodiesterase 1 (TDP1): qHTS in cells in presence of CPT; chicken DT40 Tdp1-/-;hTDP1 cells + 20 nM CPT, ATP luminescence, 48 h; Potency, µM (series often up to 46.2 µM), hits mostly inhibitors; hit rate 12% among 420,000; also: nearly all actives have a fitted effect of over 55% in size
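Chicken DT40 Tdp1-/- cells complemented with human TDP1, 400 cells/well, exposed to compounds plus 20 nM camptothecin for at least 48 h at 37 C; viability read as ATP content by CellTiter-Glo luminescence.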
VP16 counter: VP16 counterscreen qHTS for inhibitors of ROR gamma transcriptional activity. Potency, µM (series often up to 53.6 µM), usual class: inhibitors. AID 2546, 2010. Drosophila S2 Gal4-VP16 UAS-luciferase, luminescence, 20 h. hit rate 3.5% among 310,000;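 also: Gal4-VP16 expression switched on by copper sulfate through the metallothionein promoter; nearly all actives have a fitted effect of over 50% in size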
ALOX12 inh: Primary qHTS assay for inhibitors of human arachidonate 12S-lipoxygenase (ALOX12): Round 2; hit rate 1.1% among 580,000; purified 12hLO, xylenol orange hydroperoxide absorbance; Polyunsaturated fatty acid lipoxygenase ALOX12 (Homo sapiens), P18054; Potency, µM (highest dose often 108 µM), hits mostly inhibitors; AID 1671190, 2021
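Purified human 12hLO (150 nM final) in 25 mM Hepes, 0.01% Triton X-100, pH 7.0 was preincubated 15 min at room temperature with compound. Then 40 uM arachidonic acid was added, 30 min. Hydroperoxide was read by Fe-XO absorbance ratio 573/405 nm.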
ELG1 DNA repair: qHTS screen for small molecules that inhibit ELG1-dependent DNA repair in human embryonic kidney (HEK293T) cells expressing luciferase-tagged ELG1 | Potency, µM (series often up to 46.1 µM), actives largely listed as inhibitors | AID 504467, 2011 | hit rate 2.3% among 330,000 | HEK293T ELG1-luciferase reporter, luminescence, 16 h; DNA damage induced by 5-fluorouridine; also: nearly all actives have a fitted effect of over 55% in size
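5-Fluorouridine DNA damage + compound/DMSO, 2,000 cells/well, 16 h, 37 °C/5% CO2. ONE-Glo, 30 min RT, luminescence. Readout = decrease in reporter signal.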
DT40 TDP1 no CPT: qHTS for Inhibitors of human tyrosyl-DNA phosphodiesterase 1 (TDP1): qHTS in cells in absence of CPT | AID 686978, 2013 | hit rate 15% among 420,000 | Potency, µM (top dose mostly 46.2 µM), hits mostly inhibitors | DT40 Tdp1-/- hTDP1 cells, no CPT, ATP luminescence, 48 h; also: nearly all actives have a fitted effect of over 55% in size
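Stably hTDP1-transfected Tdp1-null chicken DT40 cells were treated with library compounds minus camptothecin and grown for at least 48 hr at 37 °C, after which cellular ATP was quantified by luminescence.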
A number is an active result; [ ] = dose if it differs, or a comment. Only some compounds are listed: those with a hit (about 15% of all), similar ones and a draw of the others. Calls follow the shape of the dose curve; as a rule, active = well fitted curve in the direction sought with a large enough effect; inconclusive = small, poorly fitted or top-dose-only effect, or another doubt; inactive = no such curve, though single readings can be large; an effect the other way counts as inactive or inconclusive.

O=C(NCCN1CCOCC1)NC1(C(F)(F)F)Oc2ccc(Cl)cc2O1 (centres undefined) was read as RORgamma inh 0.316µM, DT40 TDP1 CPT inconclusive, VP16 counter inconclusive, ALOX12 inh inconclusive, ELG1 DNA repair inactive and DT40 TDP1 no CPT 13µM.
`COC(=O)N1C(=O)[C@](c2ccc(OC)cc2)(C(C)C)N1C(=O)OC` gave RORgamma inh inactive, DT40 TDP1 CPT 21µM, VP16 counter inactive, ALOX12 inh inactive, ELG1 DNA repair inactive and DT40 TDP1 no CPT 16µM.
`O=C(N[C@@H]1CCC(=O)N(CC[C@H](Sc2ccccc2)c2ccccc2)CC1)OCc1ccccc1` gave RORgamma inh inactive, DT40 TDP1 CPT inconclusive, VP16 counter inactive, ALOX12 inh inactive, ELG1 DNA repair inconclusive and DT40 TDP1 no CPT 23µM.
CCOc1ccccc1CNC(=O)c1c(C)noc1-c1cccs1 was read as ALOX12 inh inactive.
For Clc1ccc(-c2cn3cc(Br)ccc3n2)cc1 the results were ALOX12 inh inactive.
Screening COc1cc(OC)cc(C(=O)N2CCC(Cc3nc(-c4ccc(F)cc4)no3)CC2)c1 returned ALOX12 inh inactive.
CCOC(=O)c1c(C)[nH]c(C)c1C(=O)COC(=O)c1cccc(S(=O)(=O)N(CC)CC)c1 was read as RORgamma inh inconclusive, DT40 TDP1 CPT inconclusive, VP16 counter inconclusive, ALOX12 inh inactive, ELG1 DNA repair inactive and DT40 TDP1 no CPT 29µM.
`CN(C)CC(=O)c1c(N)n(Cc2ccccc2)c(=O)n(C)c1=O` gave RORgamma inh inactive, DT40 TDP1 CPT inactive, VP16 counter inactive, ALOX12 inh inactive, ELG1 DNA repair inactive and DT40 TDP1 no CPT inactive.
Cc1ccc(S(=O)(=O)Nc2ccc(Br)cc2/C=N/n2cnnc2)cc1 was read as RORgamma inh inactive, DT40 TDP1 CPT inconclusive, VP16 counter inconclusive, ALOX12 inh 45µM, ELG1 DNA repair inconclusive and DT40 TDP1 no CPT 29µM.
For O=C(CCc1ccccc1)NCCC1CCN(C(=O)Nc2cccc(F)c2)CC1 the results were ALOX12 inh inactive.
`Cc1nc(SCC(C)C)c2c(=O)n(C)c(=O)n(CC(C)C)c2n1` gave ALOX12 inh inactive.
For O=C(NNC(=S)NC(=O)c1ccccc1)c1ccc([N+](=O)[O-])cc1 the results were RORgamma inh 3.55µM, DT40 TDP1 CPT 13µM, VP16 counter 1.41µM, ALOX12 inh inconclusive, ELG1 DNA repair inactive and DT40 TDP1 no CPT 11.6µM.
Screening NC(=O)CN1CC2(CCC1=O)CCN(CC1CCCCO1)CC2 (centres undefined) returned ALOX12 inh inactive.
`Cc1ccc2c(c1)sc(=NC(=O)C1CC1)n2C` gave RORgamma inh inactive, DT40 TDP1 CPT inconclusive, VP16 counter inactive, ALOX12 inh inconclusive, ELG1 DNA repair inconclusive and DT40 TDP1 no CPT inconclusive.
For Cc1c(C(=O)NCc2ccc(F)cc2)sc2nc(-c3ccccc3)cn12 the results were DT40 TDP1 CPT 18µM, ALOX12 inh inactive and DT40 TDP1 no CPT inconclusive.
CCn1cc(CN2CC(Oc3ccc(-c4noc(-c5ccncc5)n4)cc3)C2)cn1 was read as ALOX12 inh inactive.
Screening COc1cccc(CNC(=O)Cn2c(=O)oc3cc(S(=O)(=O)N4CCC(C)CC4)ccc32)c1 returned DT40 TDP1 CPT 7.3µM, ALOX12 inh inactive and DT40 TDP1 no CPT 5.2µM.
CCCCn1c(Cc2ccccc2)n[nH]c1=S was read as RORgamma inh inconclusive, DT40 TDP1 CPT inactive, VP16 counter inactive[0.365 µM], ALOX12 inh inconclusive, ELG1 DNA repair inactive and DT40 TDP1 no CPT inconclusive.
Screening O=C/C(=C\Nc1ccccn1)c1nc2cc(Cl)ccc2o1 returned RORgamma inh 5.6µM, DT40 TDP1 CPT inconclusive, VP16 counter 10µM, ALOX12 inh inactive, ELG1 DNA repair inconclusive and DT40 TDP1 no CPT inconclusive.
Screening Cc1ccc(C)c(OCCN)c1 returned ALOX12 inh inactive.
CCOC(=O)[C@]12CCCC=C1N(Cc1ccc(Cl)cc1Cl)C(=O)[C@H](CC(=O)NCC13CC4CC(CC(C4)C1)C3)C2 was read as DT40 TDP1 CPT inconclusive, ALOX12 inh inactive and DT40 TDP1 no CPT 18µM.
For COC(=O)c1cc(Nc2cc(C)c3ccc(O)cc3n2)cc(C(=O)OC)c1 the results were RORgamma inh inactive, DT40 TDP1 CPT inconclusive, VP16 counter inactive, ALOX12 inh inactive, ELG1 DNA repair inconclusive and DT40 TDP1 no CPT inactive.
For O=C(CN1CC2CC(C1)[C@H]1CCCC(=O)N1C2)NCc1ccc(N2CCOCC2)cc1 (some centres undefined) the results were ALOX12 inh inactive.
Screening COc1ccc(-c2noc(CSc3nc4ccccc4[nH]3)n2)cc1OC returned DT40 TDP1 CPT 23µM, ALOX12 inh inactive and DT40 TDP1 no CPT 18µM.
For CSc1ccc(NC(=O)c2cc3c(s2)CN(C2CC2)C3)cc1 the results were ALOX12 inh inactive.
Screening CCC(C)Sc1ccc([C@H]2N[C@@](CC(C)C)(C(=O)OC)[C@H]3C(=O)N(CC)C(=O)[C@@H]23)cc1 (some centres undefined) returned DT40 TDP1 CPT inconclusive, ALOX12 inh inactive, ELG1 DNA repair inconclusive and DT40 TDP1 no CPT inconclusive.
`COc1ccc(NC(=S)NC(=O)/C=C/c2ccco2)c(OC)c1` gave RORgamma inh 13µM, DT40 TDP1 CPT inactive, VP16 counter 13µM, ALOX12 inh 35µM, ELG1 DNA repair inactive and DT40 TDP1 no CPT inconclusive.
Cc1ccc(CNS(=O)(=O)c2ccc3c(c2)n(C)c(=O)n3C)cc1 was read as RORgamma inh inconclusive, DT40 TDP1 CPT inconclusive, VP16 counter inconclusive, ALOX12 inh inactive, ELG1 DNA repair 8.2µM and DT40 TDP1 no CPT inconclusive.
Screening CCCCCC(=O)NNC(=S)NC(=O)c1ccc([N+](=O)[O-])cc1 returned RORgamma inh 2.82µM, DT40 TDP1 CPT inactive, VP16 counter 6.31µM, ALOX12 inh inactive, ELG1 DNA repair inconclusive and DT40 TDP1 no CPT inconclusive.
Screening Cc1cccc(-n2c(C)nc3cc(C(=O)NCc4ccc(F)cc4)ccc32)c1 returned ALOX12 inh inactive.

Compound activity (PubChem BioAssay)
